For 24 compounds, Potency and viability results are on record in PubChem BioAssay (NCATS).

The nature of experiment [1]: BET inhibitor-based combinations targeting novel dependencies in MECOM-rearranged (r) AML: SET-2 cell line (AID 2202231).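 For viability: plate controls were DMSO treated cells for no effect and wells without cells for full effect.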 Note: nearly all actives have a fitted effect of over 35% in size. As to conditions: SET-2 AML cells viability, CellTiter-Glo luminescence, 48 h; viability: active compounds read low, concentration not given here. In outline:
(§1)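 Here, 11-point titrations of each agent were applied to 500 seeded cells and incubated 48 hr; CellTiter-Glo signal, scaled against DMSO and empty wells, was integrated as AUC, then Z-scored within the individual line.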

The nature of experiment [2]: BET inhibitor-based combinations targeting novel dependencies in MECOM-rearranged (r) AML: MV-4-11 cell line (AID 2202233). Note: nearly all actives have a fitted effect of over 45% in size. In outline: (§2)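 Normalized to DMSO and empty-well controls, the luminescence data from CellTiter-Glo after 48 hr drug exposure were fitted across 11 concentrations. Reported metrics are area under the dose-response curve and its Z-transformed form.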

A short description of experiment [3]: BET inhibitor-based combinations targeting novel dependencies in MECOM-rearranged (r) AML: HNT-34 cell line (AID 2202234). Note: nearly all actives have a fitted effect of over 35% in size. In outline:
as §2

A short description of experiment [4]: BET inhibitor-based combinations targeting novel dependencies in MECOM-rearranged (r) AML: UCSD-AML1 cell line (AID 2202235). Note: nearly all actives have a fitted effect of over 40% in size. In outline:
as §2

The nature of experiment [5]: BET inhibitor-based combinations targeting novel dependencies in MECOM-rearranged (r) AML: AML-194 cell line (AID 2202237; note: nearly all actives have a fitted effect of over 40% in size). In outline: as §1
Experiment [6] is described as follows: BET inhibitor-based combinations targeting novel dependencies in MECOM-rearranged (r) AML: AML-191 cell line (AID 2202236; note: nearly all actives have a fitted effect of over 35% in size). In outline:
as §1

Inconclusive results are not listed. A number with no mark means an inactive call. The source made the active and inactive calls. Calls come from the whole dose curve; as a rule, active = well fitted curve in the direction sought with a large enough effect; inconclusive = small, poorly fitted or top-dose-only effect, or another doubt; inactive = no such curve, though single readings can be large; an effect the other way counts as inactive or inconclusive.
Potency is the fitted concentration of half-maximal effect.

As for `Cc1ccc(-c2ncn(-c3ccc(Nc4nccc(-c5cccc(N6CCOCC6)c5)n4)cc3)n2)cn1`, the Potency in experiment [1] is 3720 nM (active); in experiment [2], 2350 nM (active); in experiment [3], 2950 nM (active); in experiment [4], 2350 nM (active); in experiment [5] it was 2950 nM (active).

The term viability denotes a read-out of living cells in per cent, often relative to untreated cells. `COc1ccc(C(=O)N2CCN(C(=O)/C=C/c3ccc(Br)cc3)CC2)cc1`: the viability in experiment [1] is 111%. Besides, the Potency in experiment [2] is 11800 nM (active). The Potency result in experiment [4] and in experiment [5] was “inactive” throughout.

Consider `CC(=O)O/N=C1/C(c2c(O)[nH]c3cc(Br)ccc23)=Nc2ccccc21`, for which the Potency in experiment [1] was 14800 nM (active); in experiment [3], 2950 nM (active); in experiment [6], 18600 nM (active). Besides, the Potency entry in experiment [4] was “inactive”.

As to `NC1=N[C@@]2(c3cc(NC(=O)c4ccc(F)cn4)ccc3F)COC[C@H]2CS1`, the viability in experiment [1] is 112%. Besides, the Potency entry in experiment [3], in experiment [4], in experiment [6] and in experiment [5] was “inactive” in each case.

As for `O=C(O)CCC=CCC[C@@H]1[C@H](N2CCCCC2)[C@@H](O)C[C@@H]1OCc1ccc(-c2ccccc2)cc1`, the Potency in experiment [1] was 1180 nM (active). Also, the Potency entry in experiment [2], in experiment [6] and in experiment [5] was “inactive” throughout.

As for `CCn1c(=O)c2c(nc(/C=C/c3ccc(OC)c(OC)c3)n2C)n(CC)c1=O`, in experiment [1], the viability is 107%. The Potency result in experiment [3], in experiment [4], in experiment [6] and in experiment [5] was “inactive” each time.

Take `CC(=O)CC(c1ccccc1)c1c(O)c2ccccc2oc1=O` (configuration not stated): the viability in experiment [1] is 107%. Further, the Potency result in experiment [3], in experiment [4], in experiment [6] and in experiment [5] was “inactive” each time.

On to `CCOC(=O)C1=C(C)NC(=S)NC1c1cccc(O)c1` (configuration not stated), for which, in experiment [1], the viability is 98.4%. Moreover, the Potency in experiment [3] was 18600 nM (active).

Regarding `C[C@@H](Oc1ccc2[nH]nc(/C=C/c3cnn(CCO)c3)c2c1)c1c(Cl)cncc1Cl`, the Potency in experiment [1] is 1050 nM (active); in experiment [3], 662 nM (active); in experiment [4], 1050 nM (active); in experiment [6], 833 nM (active); in experiment [5] it was 934 nM (active).

On to `O=c1ncccn1[C@@H]1O[C@H](CO)[C@@H](O)[C@H]1O`, for which the viability in experiment [1] was 109%. In addition, the Potency entry in experiment [3] and in experiment [6] was “inactive” throughout.

Regarding `CC(C)(C)S(=O)(=O)c1ccc2nccc(Nc3n[nH]c4ccc(F)cc34)c2c1`, the viability in experiment [1] is 104%. Further, the Potency result in experiment [3] and in experiment [5] was “inactive” throughout. Further, the Potency was 1.2 nM (active) in experiment [4] and 10500 nM (active) in experiment [6].

As to `O=C(NCc1ccccc1)[C@H](Cc1ccccc1)NC(=O)[C@H]1O[C@@H]1C(=O)NCCc1ccc(O)cc1`, the viability in experiment [1] is 105%. Further, the Potency in experiment [2] is 23500 nM (active). The Potency entry in experiment [4] and in experiment [5] was “inactive” in each case.

On to `CC(/C=C/[C@@H]1C[C@]1(C)c1ccc2c(c1)C(C)(C)CCC2(C)C)=C\C(=O)O`, for which, in experiment [1], the viability is 110%. In addition, in experiment [3], the Potency is 18600 nM (active).

Consider `Cc1cc(O)c(-c2ccc([C@@H](C)CN)cc2)c2c1[nH]c(=O)c1sccc12`, for which the Potency was 372 nM (active) in experiment [1], 41.7 nM (active) in experiment [3] and 83.3 nM (active) in experiment [6].

For `NS(=O)(=O)c1ccc(Cc2c(-c3cccc(-c4ccccc4)c3)nn(-c3nc(C(=O)O)cs3)c2CC2CC2)cc1`, the viability in experiment [1] was 106%. Besides, the Potency entry in experiment [3] and in experiment [4] was “inactive” in each case. Further, the Potency in experiment [6] was 7420 nM (active).

Turning to `CN(C(=O)CNC(=O)/C=C/c1cccc(Cl)c1)C1CCS(=O)(=O)CC1`, the Potency in experiment [1] was 662 nM (active). Besides, the Potency result in experiment [3] and in experiment [4] was “inactive” throughout.

Consider `CN(CCOc1ccc(-c2ccc3c(c2)OCO3)cc1C(C)(C)C)CC(=O)O`, for which, in experiment [1], the viability was 105%. The Potency entry in experiment [3], in experiment [4] and in experiment [5] was “inactive” in each case.

For `OC1CCC([C@H](O)C[C@H]2c3c(F)cccc3-c3cncn32)CC1` (some centres not stated), the viability in experiment [1] is 118%. Moreover, the Potency result in experiment [3], in experiment [4], in experiment [6] and in experiment [5] was “inactive” in each case.

Consider `CN(C)CCCN=c1c2ccccc2n(C)c2[nH]c(=O)n(C)c(=O)c12`, for which the values for the Potency in experiment [1], in experiment [2] and in experiment [6] were 23500 nM (active), 9340 nM (active) and 18600 nM (active), respectively.

`CNC(=O)Cn1cc(-c2ccc3c(c2)C(F)CC32NC(=O)N(CC(=O)N(Cc3ccc(F)cc3)C(C)C(F)(F)F)C2=O)cn1` (configuration not stated): the Potency was 3720 nM (active) in experiment [1], 83.3 nM (active) in experiment [3] and 148 nM (active) in experiment [4].

Regarding `Clc1cccc(C(c2ccc3nc[nH]c3c2)n2ccnc2)c1` (configuration not stated), the viability in experiment [1] is 113%. Further, the Potency result in experiment [3], in experiment [4], in experiment [6] and in experiment [5] was “inactive” each time.

For `Nc1nccc2c1ncn2[C@@H]1C=C(CO)[C@@H](O)[C@H]1O`, the results for the Potency in experiment [1] and in experiment [3] were 525 nM (active) and 833 nM (active), respectively.

On to `O=S(=O)(c1cccc2cnccc12)N1CCCNCC1`, for which, in experiment [1], the viability was 101%. In addition, the Potency entry in experiment [3], in experiment [6] and in experiment [5] was “inactive” each time.

As to `CC#Cc1cncc(-c2ccc3c(c2)[C@@]2(N=C(C)C(N)=N2)C2(CCC(OC)CC2)C3)c1` (some centres not stated), the viability in experiment [1] is 107%. The Potency result in experiment [3] and in experiment [5] was “inactive” in each case.
